Laboratory results as given in the supplement of paper PMC6135742.
Counter-ions that a name gives are not always drawn. ± gives the standard deviation of the averaged measurements. In all, about 2,600 compounds were measured (“total cell number (DAPI+ nuclei) relative to DMSO vehicle control”: median about -1.4, lowest 2% from about -23 on). Shown is part of a subset that was picked to be rich in the lowest values.

These molecules were tested on jimpy (Plp1 jimpy) mouse iPSC-derived oligodendrocyte progenitor cells (assay: total cell number (DAPI+ nuclei) relative to DMSO vehicle control (SDs above negative control mean); higher = more surviving cells). Conditions: 10 µM; 3 days.
Protocol: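 Primary phenotypic screen of >3,000 bioactive compounds (Selleck L1700 and Sigma LO1280 libraries) at a single dose of 10 µM. Compounds were added to jimpy (Plp1 mutant) mouse iPSC-derived OPCs at the start of thyroid hormone-induced oligodendrocyte differentiation, one well per compound in 384-well plates. After 3 days cells were stained for MBP, Sox10 and DAPI and imaged with an Operetta system. MBP+ oligodendrocyte number and total cell number were expressed as the number of SDs above the mean of the DMSO negative control on the same plate (n=16 control wells per plate). Hits were defined as >=4 SD for oligodendrocytes and >=2 SD for total cells.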

SMILES	total cell number
CCCCCN(CCCOC)C(=O)C(CCC(=O)O)NC(=O)c1ccc(Cl)c(Cl)c1 (stereo not given) [Loxiglumide]	-0.322
CC[C@@H]1C(=O)N(C)c2cnc(Nc3ccc(C(=O)N[C@H]4CC[C@H](N5CCN(CC6CC6)CC5)CC4)cc3OC)nc2N1C(C)C [Volasertib (BI 6727)]	-14.6
COc1cc(OC2CCN(C)CC2)ccc1Nc1ncc2c(n1)n(C1CCCC1)c(=O)n2C	-7.07
CC[C@@H]1C(=O)N(C)c2cnc(Nc3ccc(C(=O)NC4CCN(C)CC4)cc3OC)nc2N1C1CCCC1	-26.1
CN1C2=CC(=O)/C(=N\NC(N)=O)C=C2CC1S(=O)(=O)O (stereo not given) [Carbazochrome sodium sulfonate (AC-17)]	-0.411
CC1=C(C(=O)OC(C)C)C(c2cccc([N+](=O)[O-])c2)C(C(=O)OC2CN(C(c3ccccc3)c3ccccc3)C2)=C(N)N1 (stereo not given) [Azelnidipine]	-12.3
CNCc1cc(-c2ccccc2F)n(S(=O)(=O)c2cccnc2)c1	-1.01
CNC(=O)c1cc(Oc2ccc(NC(=O)Nc3ccc(Cl)c(C(F)(F)F)c3)c(F)c2)ccn1 [Regorafenib (BAY 73-4506)]	0.684
Cn1c(=O)c(-c2c(Cl)cccc2Cl)cc2cnc(Nc3ccc(N4CCOCC4)cc3)nc21	-9.85
CNC(=O)c1ccccc1Nc1nc(Nc2ccc(N3CCOCC3)cc2OC)ncc1Cl	-12.2
C=CC(=O)Nc1cccc(Nc2nc(Nc3ccc(Oc4ccnc(C(=O)NC)c4)cc3)ncc2F)c1	-15
CCC(=O)Nc1cccc(Oc2nc(Nc3ccc(N4CCN(C)CC4)cc3OC)ncc2Cl)c1	-15.2
Cc1cc(Nc2ncc(Cl)c(Nc3ccccc3S(=O)(=O)C(C)C)n2)c(OC(C)C)cc1C1CCNCC1	-16.3
COc1cc(N2CCC(N3CCN(C)CC3)CC2)ccc1Nc1ncc(Cl)c(Nc2ccccc2S(=O)(=O)C(C)C)n1	-27.1
C=CC(=O)Nc1cccc(Oc2nc(Nc3ccc(N4CCN(C)CC4)cc3)ncc2Cl)c1	-26.9
Cc1cnc(Nc2ccc(N3CCN(C)CC3)cc2)nc1Nc1cccc(S(=O)(=O)NC(C)(C)C)c1	-12.1
C=CCn1c(=O)c2cnc(Nc3ccc(N4CCN(C)CC4)cc3)nc2n1-c1cccc(C(C)(C)O)n1	-14.6
C=CC(=O)Nc1cccc(Nc2nc(Nc3ccc(N4CCN(C(C)=O)CC4)cc3OC)ncc2C(F)(F)F)c1	-15.5
C=CC(=O)Nc1cccc(Sc2nc(Nc3ccc(N4CCN(C)CC4)cc3)ncc2Cl)c1	-26.9
C=CC(=O)Nc1cccc(Oc2nc(Nc3ccc(N4CCN(C)CC4)cc3OC)ncc2Cl)c1	-24.9
CC(C)(CO)Cc1cc(C(C)(C)C)c(O)c(C(C)(C)C)c1	1.01
COC(=O)C1=C(C)NC(C)=C(C(=O)OC(C)(C)CN(C)CCC(c2ccccc2)c2ccccc2)C1c1cccc([N+](=O)[O-])c1 (stereo not given) [Lercanidipine hydrochloride hemihydrate]	-8.91
CC(C)(NS(=O)(=O)c1ccc(Oc2ccc(F)cc2)cc1)C(=O)NO	-2.86
CC(N)(Cc1ccc(O)c(O)c1)C(=O)O (racemic) [(±)-3-(3,4-dihydroxyphenyl)-2-methyl-DL-alanine]	-2.34
N=C(N)SCCN [2-(2-Aminoethyl)isothiourea dihydrobromide]	-2.29

SMILES	total cell number
O=C(NC1CCOCC1)c1ccc(-c2cc(-c3c[nH]nc3-c3ccccn3)ccn2)cc1	-0.803
O=C(Nc1c[nH]nc1-c1nc2ccc(CN3CCOCC3)cc2[nH]1)NC1CC1	-22.6
CCCCNc1ncc(-c2ccc(CN3CCOCC3)cn2)c(NC2CCC(O)CC2)n1 (stereo not given)	-8.26
O=C(O)Cn1nnc(-c2cc(N3CCC(Oc4cc(F)ccc4Br)CC3)no2)n1	3.6
CC(C)N(CCCNC(=O)Nc1ccc(C(C)(C)C)cc1)C[C@H]1O[C@@H](n2cc(Br)c3c(N)ncnc32)[C@H](O)[C@@H]1O	-7.77
COC(=O)c1ccc2c(c1)NC(=O)/C2=C(\Nc1ccc(N(C)C(=O)CN2CCN(C)CC2)cc1)c1ccccc1 [Nintedanib (BIBF 1120)]	-23
CCS(=O)(=O)Nc1ccc2c(c1)/C(=C(/Nc1ccc(CN3CCCCC3)cc1)c1ccccc1)C(=O)N2 [Hesperadin]	-17.7
CN(C)Cc1cccc(N/C(=C2\C(=O)Nc3cc(C(N)=O)ccc32)c2ccccc2)c1	-14.3
C[C@@H]1O[C@@H](OC[C@H]2O[C@@H](Oc3c(-c4ccc(O)c(O)c4)oc4cc(O)cc(O)c4c3=O)[C@H](O)[C@@H](O)[C@@H]2O)[C@H](O)[C@H](O)[C@H]1O [Rutin]	-0.749
CCCNS(=O)(=O)Nc1ncnc(OCCOc2ncc(Br)cn2)c1-c1ccc(Br)cc1 [Macitentan]	-0.584
CC(C)[C@H](NC(=O)c1ccc2ccccc2n1)C(=O)N[C@@H](CC(=O)O)C(=O)COc1c(F)cccc1F	15.6
CC(C)C[C@H](NC(=O)[C@H](Cc1ccccc1)NC(=O)c1cnccn1)B(O)O [Bortezomib (PS-341)]	-20.2
CC(C)C[C@H](NC(=O)[C@@H](NC(=O)c1cccc(-c2ccccc2)n1)[C@@H](C)O)B(O)O	-22.6
C=CC(N)CCC(=O)O (racemic) [(±)-gamma-Vinyl GABA]	-0.562
COc1ccc(C2CC(=O)c3c(O)cc(OC4OC(COC5OC(C)C(O)C(O)C5O)C(O)C(O)C4O)cc3O2)cc1OC (stereo not given) [Methyl-Hesperidin]	-1.13
NCC(O)c1ccc(O)c(O)c1 (racemic) [(±)-Norepinephrine (+)bitartrate]	0.169
Cc1nc(Nc2ncc(C(=O)Nc3c(C)cccc3Cl)s2)cc(N2CCN(CCO)CC2)n1 [Dasatinib]	-22.6
COc1cccc(C(=O)NCCN2CCN(c3ccc(Cl)cc3)CC2)c1	-2.1
CNC(=O)c1ccc2cc([C@@]3(O)CCn4cncc43)ccc2c1 [TAK-700 (Orteronel)]	0.9
CC1(C)S[C@@H]2[C@H](NC(=O)C(C(=O)O)c3ccccc3)C(=O)N2[C@H]1C(=O)O (stereo not given in full) [Carbenicillin disodium]	0.323
Cc1nc(N)sc1-c1ccnc(Nc2ccc(N3CCOCC3)cc2)n1	-22.6
O=C(Nc1ccc(-c2ccnc(Nc3ccc(N4CCOCC4)cc3)n2)cc1)C1CCCN1 (stereo not given)	-12.4
N#CCNC(=O)c1ccc(-c2ccnc(Nc3ccc(N4CCOCC4)cc3)n2)cc1	-12.5
CC(C)OC(=O)C(C(=O)OC(C)C)=C1SC=CS1 [Malotilate]	7.42
COc1ccc(C2(CNC(=O)c3ccc(NC(=O)c4ccco4)cc3)CCOCC2)cc1	-6.22

SMILES	total cell number
CO[C@@H](C(=O)N1Cc2[nH]nc(NC(=O)c3ccc(N4CCN(C)CC4)cc3)c2C1)c1ccccc1	-24.2
CCc1cccc(CC)c1NC(=O)N1Cc2[nH]nc(NC(=O)c3ccc(N4CCN(C)CC4)cc3)c2C1	-17.5
Cc1cc2c(F)c(Oc3ncnn4cc(OC[C@@H](C)OC(=O)[C@H](C)N)c(C)c34)ccc2[nH]1	-4.11
Cc1cc2c(F)c(Oc3ncnn4cc(OC[C@@H](C)O)c(C)c34)ccc2[nH]1	-1.9
COc1cc2c(Oc3ccc4[nH]c(C)cc4c3F)ncnc2cc1OCCCN1CCCC1 [Cediranib (AZD2171)]	-26.9
CN(C)C(=O)[C@H](O)[C@H](Cc1ccccc1)NC(=O)c1cc2cc(Cl)ccc2[nH]1	0.79 ± 0.2
CCCC(CCC)C(=O)O[C@H]1C[C@H]2CC[C@@H](C1)[N+]2(C)C [Anisotropine methyl bromide]	12.1
COc1ccc(-c2nc(N3CCOCC3)c3sc(CN(C)c4ncc(C(=O)NO)cn4)cc3n2)cn1	-10.4
CS(=O)(=O)N1CCN(Cc2cc3nc(-c4cccc5[nH]ncc45)nc(N4CCOCC4)c3s2)CC1	-23.7
Cc1c(CN2CCN(C(=O)[C@H](C)O)CC2)sc2c(N3CCOCC3)nc(-c3cnc(N)nc3)nc12	-11.4
O=c1cc(-c2ccccc2)oc2cc(O)c(O)c(O)c12 [Baicalein]	-6.52
CCCCOc1ccc(C(=O)Nc2ccc(F)cc2F)cc1	1.72
CCCCCCCCCCCC1=C(O)C(=O)C=C(O)C1=O [Embelin]	1
COc1cc(Nc2ncc3c(n2)-c2ccc(Cl)cc2C(c2c(F)cccc2OC)=NC3)ccc1C(=O)O [Alisertib (MLN8237)]	-12.8
NCC(=O)Nc1ccc(-n2nc(C(F)(F)F)cc2-c2ccc3c(ccc4ccccc43)c2)cc1	-26.5
Cc1ccc(-c2cc(C(F)(F)F)nn2-c2ccc(S(N)(=O)=O)cc2)cc1 [Celecoxib]	0.578 ± 0.53
NS(=O)(=O)c1ccc(-n2nc(C(F)(F)F)cc2-c2ccc(Cl)cc2)cc1	0.298
CCCCc1nc2cc(/C=C/C(=O)NO)ccc2n1CCN(CC)CC [Pracinostat (SB939)]	-12.2
CCN(CC)CCNC(=O)c1c(C)[nH]c(/C=C2\C(=O)Nc3ccc(F)cc32)c1C [Sunitinib Malate]	-26.5
CCN(CC)CCNC(=O)c1cc(S(C)(=O)=O)ccc1OC [Tiapride hydrochloride]	-1.15
CCN(CC)CCNC(=O)c1c(C)[nH]c(/C=C2\C(=O)Nc3ccc(F)cc32)c1C [Sunitinib malate]	-11.2
Cc1[nH]c(/C=C2\C(=O)Nc3ccccc32)c(C)c1CCC(=O)O [TSU-68 (SU6668, Orantinib)]	-0.233
C[N+](C)(C)CC(O)CC(=O)[O-] (racemic) [DL-Carnitine HCl]	2.24
CC(=O)C(C)=O [2,3-Butanedione]	-1.17
CC[C@H]1OC(=O)C[C@@H](O)[C@H](C)[C@@H](O[C@@H]2O[C@H](C)[C@@H](O)[C@H](N(C)C)[C@H]2O)[C@@H](CCN2C[C@H](C)C[C@H](C)C2)C[C@@H](C)C(=O)/C=C/C(C)=C/[C@@H]1CO[C@@H]1O[C@H](C)[C@@H](O)[C@@H](OC)[C@H]1OC [Tilmicosin]	-3.95
